Experimental data published in PubChem BioAssay AID1053173 (Broad Institute, 2014).
The whole screen tested about 1,500 compounds, of which about 390 (26%) were called active. How the calls were made is not given here. A selection follows. Potency and affinity values are given separately.

Molecular target: Histone-lysine N-methyltransferase NSD2 (Homo sapiens) (UniProt O96028)
Test: NSD2 methyltransferase inhibitors, dose response, biochemical, AlphaScreen, cherry-picked samples (AID 1053173)
Settings: NSD2 H4 peptide methylation, 120 min; series mostly up to 10 µM

Chain of Histone-lysine N-methyltransferase NSD2 (Homo sapiens) (O96028 whole entry, looked up): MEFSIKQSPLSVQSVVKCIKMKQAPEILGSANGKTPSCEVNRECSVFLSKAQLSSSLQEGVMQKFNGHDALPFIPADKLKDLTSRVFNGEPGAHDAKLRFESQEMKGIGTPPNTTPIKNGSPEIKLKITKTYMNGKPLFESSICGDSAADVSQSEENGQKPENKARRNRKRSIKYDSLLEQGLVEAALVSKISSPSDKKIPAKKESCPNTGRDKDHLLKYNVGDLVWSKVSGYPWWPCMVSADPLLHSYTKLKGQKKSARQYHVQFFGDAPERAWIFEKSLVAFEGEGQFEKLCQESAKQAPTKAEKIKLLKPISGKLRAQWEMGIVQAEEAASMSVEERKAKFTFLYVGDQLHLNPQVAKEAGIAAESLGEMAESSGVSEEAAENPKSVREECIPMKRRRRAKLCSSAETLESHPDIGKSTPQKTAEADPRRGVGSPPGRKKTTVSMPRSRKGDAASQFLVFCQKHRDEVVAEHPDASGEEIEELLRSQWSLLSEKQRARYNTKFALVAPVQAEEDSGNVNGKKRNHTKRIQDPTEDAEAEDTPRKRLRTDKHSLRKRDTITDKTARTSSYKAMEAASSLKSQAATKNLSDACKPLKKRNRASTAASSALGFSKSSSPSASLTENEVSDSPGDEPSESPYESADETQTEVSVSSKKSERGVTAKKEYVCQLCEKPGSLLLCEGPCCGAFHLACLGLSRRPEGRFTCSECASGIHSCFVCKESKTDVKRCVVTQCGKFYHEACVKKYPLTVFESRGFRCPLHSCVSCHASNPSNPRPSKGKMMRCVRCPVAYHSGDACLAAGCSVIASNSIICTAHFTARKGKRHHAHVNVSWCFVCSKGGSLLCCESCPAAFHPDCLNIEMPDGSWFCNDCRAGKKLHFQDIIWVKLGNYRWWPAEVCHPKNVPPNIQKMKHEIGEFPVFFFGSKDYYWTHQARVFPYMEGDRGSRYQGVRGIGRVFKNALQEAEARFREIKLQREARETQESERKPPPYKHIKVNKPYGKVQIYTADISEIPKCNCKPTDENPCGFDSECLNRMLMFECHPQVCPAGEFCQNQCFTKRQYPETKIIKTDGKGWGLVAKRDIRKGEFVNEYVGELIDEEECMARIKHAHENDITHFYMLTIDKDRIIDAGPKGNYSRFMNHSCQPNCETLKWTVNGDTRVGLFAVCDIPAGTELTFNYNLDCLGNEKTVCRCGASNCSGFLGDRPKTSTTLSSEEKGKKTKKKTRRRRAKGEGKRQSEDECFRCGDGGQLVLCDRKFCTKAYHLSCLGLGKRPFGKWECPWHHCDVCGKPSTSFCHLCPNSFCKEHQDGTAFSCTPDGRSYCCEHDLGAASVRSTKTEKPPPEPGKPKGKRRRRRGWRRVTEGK

outcome, inactive:
O=S(=O)(Nc1nc(-c2ccco2)c(-c2ccco2)s1)c1ccc(F)cc1F
O=C(COC(=O)c1cc(S(=O)(=O)N2CCOCC2)ccc1F)c1ccc[nH]1
CCN(CC)C(=O)c1cc([N+](=O)[O-])cc2c1-c1ccc([N+](=O)[O-])cc1C2=C(C#N)C#N
CC(=O)c1cc(-c2ccccc2)n(CC(=O)NC2CCCCC2)c1C
COc1ccc(-c2c3c(nc4sc(C(=O)Nc5cc(C)on5)c(N)c24)CCC3)cc1
N=C1SCC(=O)N1c1ncc(Cc2cccc(Cl)c2)s1
Cc1cccc(OCCC(=O)Nc2ccccc2C(N)=O)c1
Cc1cc(=O)n(Cc2ccccc2)c(O)c1C#N
COC(=O)c1c(SCC(=O)Nc2ccc(C)c(C)c2)nc(=O)[nH]c1C
CCn1cnc2c1c(=O)n(CC(=O)O)c(=O)n2Cc1ccccc1
CCOC(=O)c1c(C)[nH]c(C)c1C(=O)COC(=O)[C@@H]1CCCN1S(=O)(=O)c1ccc(Cl)cc1
CCOC(=O)c1cc(-c2ccc(F)cc2)nc2c1c(=O)[nH]c(=O)n2Cc1ccccc1
Cc1c(C)n(Cc2ccccc2)c2ccc(C(=O)OCCCN(C)C)cc12
COc1ccc(S(=O)(=O)N(C)CC(=O)NCCN2CCOCC2)cc1Cl
c1ccc(CCN2CN=C(Nc3nc4ccccc4s3)NC2)cc1
O=C1CC2(CCCCC2)CC(=O)N1CCc1ccccc1
Nc1ccc(N=Nc2ccccc2O)c(N)c1
O=C(OCc1ccc(Cl)c(Cl)c1)c1cccnc1Cl
CCN1CCN(CCCNC(=O)c2ccc3c(c2)NC(=O)/C(=C\c2cccc(C)c2)S3)CC1
O=C(CN1CCOCC1)Nc1ccc(Oc2ccccc2)cc1
O=C(O)C=C1C2CC3CC(C2)CC1C3
COC(=O)CC1=NN(c2ccc(OC)cc2)C(=O)/C1=C\c1ccc(Cl)cc1
Nc1nonc1C(=O)N/N=C/c1cc2c(cc1[N+](=O)[O-])OCO2
CC(C)(C)C(=O)NC1CC2CCCC(C1)N2C(=O)Nc1ccc(Cl)cc1 (stereo unspecified)
COc1ccc2c(C#N)c3ccccn3c2c1
COc1ccc(-c2cn[nH]c2N)cc1
CN(C)CCCN1C(=O)c2cccc3c([N+](=O)[O-])ccc(c23)C1=O
O=C1CC(=O)Nc2cc(S(=O)(=O)Nc3ccc(Cl)c(C(F)(F)F)c3)ccc2N1
COc1ccc(NS(=O)(=O)c2cccc(C(=O)N3CCCCCC3)c2)cc1
CC(=O)NC1=NN(C(C)=O)C(C)(c2cccc([N+](=O)[O-])c2)S1 (stereo unspecified)
CCOC(=O)C1(C)CCCN1C(=O)c1cccc(F)c1 (stereo unspecified)
CC1(CC(=O)N/N=C/c2cc([N+](=O)[O-])c(O)cc2O)OCCO1
Cc1cc(NC(=O)COC(=O)c2cccc(S(=O)(=O)N3CCOCC3)c2)no1
O=C(CSc1nc(-c2ccccc2)c(-c2ccccc2)o1)Nc1nnc(-c2ccccc2)s1
O=C(CNc1ccc(F)cc1)N/N=C/c1c(O)ccc2ccccc12
C/C(=N\NC(=O)CSc1nc2ccccc2o1)c1ccc(O)cc1
C=CCn1c(-c2ccc(OC)cc2)nc2nc3ccccc3nc21
O=c1[nH]c(CN2CCOCC2)nc2cc(Cl)ccc12
CCOc1cc(/C=C/C(=O)OCC(=O)NCCN2C(=O)CSC2=O)ccc1OCC(C)C
Cc1cccc(-n2c3nc(=O)[nH]c(=O)c-3cc3cc([N+](=O)[O-])ccc32)c1
Cc1c(N=NC2=C(O)CC(C)(C)CC2=O)c(=O)n(-c2ccccc2)n1C
Cc1c(NC(=O)CN2C(=O)C(=O)c3ccccc32)c(=O)n(-c2ccccc2)n1C
C/C(=C\C(=O)c1cccnc1)Nc1ccc(O)cc1
COc1ccc(CCNC(=O)CN2C(=O)C(=O)N(C3CCCC3)C2=O)cc1OC
CN(C)Cc1csc(NC(=O)Nc2cccc(Cl)c2)n1
Cn1c(N2CCCC2)nc2c1c(=O)n(Cc1ccc(Cl)cc1)c(=O)n2C
COCCN(C(=O)CCC(=O)Nc1cc(C)on1)C(C(=O)NC(C)(C)C)c1ccccc1Cl (stereo unspecified)
COc1ccc(C(C[N+](=O)[O-])c2c(C)[nH]n(-c3ccccc3)c2=O)cc1 (stereo unspecified)
COc1ccc(Cc2ccccc2C(=O)O)cc1
O=C(NNS(=O)(=O)c1ccc(F)cc1F)c1csc(-c2cccnc2)n1
O=C(NCCN1CCCCC1)/C(=C/c1ccco1)NC(=O)c1ccccc1
O=C(COc1ccccc1O)NCCN1CCOCC1
O=C(CCc1ccccc1)NCCCN1CCOCC1
Cc1nn2c3ccccc3n(CCN3CCCCC3)c2nc1=O
O=C(NCCCN1CCCC1=O)Nc1ccc(Cl)cc1Cl
O=C(O)Cc1sc(NC2CCCCC2)nc1-c1ccc(Cl)cc1
Cn1c(=O)c2c(nc(CN3CCC(C(N)=O)CC3)n2Cc2ccccc2Cl)n(C)c1=O
Cc1ccc(-n2c(C)c(C)c3c(N)ncnc32)cc1
CC(=O)c1ccc(-n2c(-c3cc(-c4ccco4)[nH]n3)n[nH]c2=S)cc1
Cc1cc(=O)[nH]c(COc2ccccc2)n1
COC(=O)COc1ccc(S(=O)(=O)NCC2CCCO2)cc1Cl (stereo unspecified)
Cc1ccc(Nc2nc(-c3ccc(O)c(O)c3)cs2)nc1
CCOC(=O)c1sc(NC(=O)COc2ccc3c(c2)OCO3)nc1C
COc1ccccc1OCCOc1ccc(/C=C2\C(=N)N3N=C(S(C)(=O)=O)SC3=NC2=O)cc1
O=C(C=Cc1ccccc1)c1cc(Br)ccc1O
Cc1sc2ncnc(SCC(=O)Nc3ccc(CN4CCCC4)cc3)c2c1C
Nc1nc(O)c(Sc2ccccc2[N+](=O)[O-])c(=O)[nH]1
Nn1cnnc1N/N=C/c1ccc(Cl)c([N+](=O)[O-])c1
Cc1c(-c2ccc(/C=N/NC(=O)C(=O)Nc3ccccc3F)o2)cccc1[N+](=O)[O-]
CC1CCC2C(C1)c1sc(=O)[nH]c1SC2(C)C (stereo unspecified)
COc1ccc(-n2ncc3c(NCCCn4ccnc4)ncnc32)cc1
N#Cc1ccccc1OCC(=O)OCC(=O)N1CCN(C(=O)c2ccco2)CC1
CCCC(=O)Nc1cc(C)cn(Cc2c(F)cccc2Cl)c1=O
COc1ccc(-n2nnnc2SCC(=O)c2ccc3c(c2)OCCO3)cc1
COc1ccc(OCC(=O)NNc2c3ccccc3nc3ccccc23)cc1
CCOC(=O)N1CCN(C(=S)NCCOC)CC1
O=C(CC1(O)C(=O)Nc2cc(Cl)cc(Cl)c21)c1ccncc1 (stereo unspecified)
O=C(NCc1ccc(Cl)cc1)c1ccc(S(=O)(=O)N2CCCCC2)cc1
CC(C)c1ccc(S(=O)(=O)N2CCN(CC(=O)Nc3ccc(Cl)cc3F)CC2)cc1
O=C(c1ccc(S(=O)(=O)N2CCOCC2)cc1)N(c1cccc(Cl)c1)C1C=CS(=O)(=O)C1 (stereo unspecified)
Cc1ccc(C(=O)C2CCN(S(=O)(=O)c3ccc(C(=O)O)cc3)CC2)cc1
CC1CCCN(S(=O)(=O)c2ccc(NC(=O)CN3CCN(C)CC3)cc2)C1 (stereo unspecified)
Cc1cccc(NC(=S)N2CCN(c3ccccc3F)CC2)c1C
NS(=O)(=O)c1ccc(S(=O)(=O)N2CCN(C3CCCC3)CC2)cc1
CCc1cc(OCCN2C(=O)NC(C)(C)C2=O)ccc1Cl
S=C1NCN(Cc2ccco2)CN1CCc1ccccc1
Cc1ncc(CO)c2c1Oc1nc(-c3ccccc3)nc(SCC(=O)N3CCOCC3)c1C2
CCOC(=O)C(CCCP(=O)(c1ccccc1)c1ccccc1)(NC(C)=O)C(=O)OCC
O=C(Cn1cc(C(F)(F)F)ccc1=O)Nc1ccc2c(c1)OCCO2
Cc1ccc(Nc2nnc(SCC(=O)Nc3ccc(S(=O)(=O)N4CCOCC4)cc3)s2)cc1
CCN(CC)c1ccc(NC(=O)COC(=O)c2ccc3ccccc3n2)cc1
COC(=O)C(C)(C)NC(=O)c1cccs1
COc1ccc(OC)c(-c2csc(-c3cccs3)n2)c1
CCOC(=O)c1ccc(S(=O)(=O)N2CCN(c3ccccn3)CC2)cc1
COc1ccc(NC(=O)CN2CCN(S(=O)(=O)N3CCCCCC3)CC2)cc1
O=C(Nc1ccccc1)OCCCCOC(=O)Nc1ccccc1
CCc1nc2ccc(C)cc2c(C(=O)NC2CCCCC2C)c1C (stereo unspecified)
O=C(O)c1ccccc1NS(=O)(=O)c1ccc2ccccc2c1
CCOc1ccccc1Nc1nnc(SCc2ccc(C(=O)OC)o2)s1
COCCNC(=O)c1ccc(CN2CCc3ccccc3C2)cc1
Cc1ccc(C(=O)Cn2cc([N+](=O)[O-])nc2C)cc1
CC(C)(C)C1CCC2(CC1)C(Nc1cccc(C(F)(F)F)c1)=NC(=S)N2CC#N (stereo unspecified)
COc1ccc(CCC(=O)NCCOc2ccccc2Cl)cc1
CSc1nsc(SCC(=O)Nc2cccc(NC(C)=O)c2)n1
Cc1cccnc1NC(=O)c1ccc(S(=O)(=O)N2CC(C)OC(C)C2)cc1 (stereo unspecified)
O=C1CCCC(O)=C1N=Nc1cccc(C(=O)O)c1
O=C(NNC(=O)c1cccs1)c1ccc(Cl)c([N+](=O)[O-])c1
O=C(CNC(=O)c1ccco1)NCC(=O)OCc1ccccc1Cl
O=C(CC(=O)NCCc1ccccc1)NCCc1ccccc1
CC(C)CC(=O)N1CCC(O)(CS(=O)(=O)Cc2ccccc2Cl)CC1
COc1ccccc1C(=O)NNC(=O)Cc1ccccc1
